# Many of the other results were omitted from the sample, so the strongest signals are more common in it than they were.
# Assays:
# Experiment in all cases: glycan array binding signal (z-score within array); higher = stronger binding
# Settings in all cases: glycan notation: IUPAC condensed, linker removed
# [1] = test system: Fuc(a1-2)Gal(b1-4)GlcNAc(b1-3)[Fuc(a1-2)Gal(b1-4)GlcNAc(b1-6)]GalNAc
# Procedure, shortened: (§1)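 Negative Z-scores can be read as non-binding. The Z-score is calculated within each array and then averaged across arrays of one protein sequence at different concentrations or buffers and across linkers. Arrays, 3228 in all, were curated from the Consortium for Functional Glycomics database and kept only where the protein sequence was available.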
# [2] = test system: Fuc(a1-2)Gal(b1-4)GlcNAc(b1-3)[Fuc(a1-3)[Gal(b1-4)]GlcNAc(b1-6)]Gal(b1-4)Glc
# Procedure, shortened: as §1
# [3] = test system: Fuc(a1-2)Gal(b1-4)[Fuc(a1-3)]GlcNAc(b1-3)Gal(b1-4)[Fuc(a1-3)]GlcNAc(b1-3)Gal(b1-4)[Fuc(a1-3)]GlcNAc
# Procedure, shortened: as §1
# [4] = test system: Fuc(a1-2)Gal6S(b1-3)GlcNAc
# Procedure, shortened: as §1
# [5] = test system: Fuc(a1-2)[Gal(a1-3)]Gal(b1-3)GlcNAc(b1-3)GalNAc
# Procedure, shortened: as §1
# [6] = test system: Fuc(a1-2)Gal(b1-4)[Fuc(a1-3)]GlcNAc
# Procedure, shortened: as §1
# [7] = test system: Fuc(a1-2)Gal6S(b1-4)Glc
# Procedure, shortened: as §1
# [8] = test system: Fuc(a1-2)[Gal(a1-3)]Gal(b1-3)GalNAc
# Procedure, shortened: as §1
# [9] = test system: Fuc(a1-2)Gal(b1-4)GlcNAc(b1-6)GalNAc
# Procedure, shortened: as §1
# [10] = test system: Fuc(a1-2)Gal(b1-4)GlcNAc6S
# Procedure, shortened: as §1
# [11] = test system: Fuc(a1-2)Gal(b1-4)[Fuc(a1-3)]GlcNAc(b1-3)GalNAc
# Procedure, shortened: as §1
# [12] = test system: Fuc(a1-2)Gal(b1-4)GlcNAc
# Procedure, shortened: as §1
# [13] = test system: Fuc(a1-2)[Gal(a1-3)]Gal(b1-3)GlcNAc(b1-6)GalNAc
# Procedure, shortened: as §1
# [14] = test system: Fuc(a1-2)[Gal(a1-3)]Gal(b1-4)GlcNAc(b1-2)Man(a1-3)[Fuc(a1-2)[Gal(a1-3)]Gal(b1-4)GlcNAc(b1-2)Man(a1-6)]Man(b1-4)GlcNAc(b1-4)GlcNAc
# Procedure, shortened: as §1
# [15] = test system: Fuc(a1-2)Gal(b1-4)[Fuc(a1-3)]GlcNAc(b1-3)Gal(b1-4)[Fuc(a1-3)]GlcNAc
# Procedure, shortened: as §1
# [16] = test system: Fuc(a1-2)Gal
# Procedure, shortened: as §1
# [17] = test system: Fuc(a1-2)Gal(b1-4)[Fuc(a1-3)]GlcNAc(b1-2)Man(a1-3)[Fuc(a1-2)Gal(b1-4)[Fuc(a1-3)]GlcNAc(b1-2)Man(a1-6)]Man(b1-4)GlcNAc(b1-4)GlcNAc
# Procedure, shortened: as §1
# [18] = test system: Fuc(a1-2)[Gal(a1-3)]Gal(b1-4)GlcNAc
# Procedure, shortened: as §1
# [19] = test system: Fuc(a1-2)Gal6S(b1-4)Glc6S
# Procedure, shortened: as §1
# [20] = test system: Fuc(a1-2)[Gal(a1-3)]Gal(b1-3)GlcNAc
# Procedure, shortened: as §1
substance,measurement,setting,value
AgI/IIC123-GFP (Streptococcus mutans),glycan array binding signal (z-score),[1],-0.365
same,glycan array binding signal (z-score),[2],0.17
same,glycan array binding signal (z-score),[3],-0.094
same,glycan array binding signal (z-score),[4],4.98
same,glycan array binding signal (z-score),[5],-0.567
LcI (Legionella pneumophila),glycan array binding signal (z-score),[2],-0.92
same,glycan array binding signal (z-score),[6],-0.561
same,glycan array binding signal (z-score),[7],-0.438
same,glycan array binding signal (z-score),[8],-0.622
"Wza (Escherichia coli), P0A930",glycan array binding signal (z-score),[9],0.01
"SpGH101 (Streptococcus pneumoniae), Q8DR60",glycan array binding signal (z-score),[10],-0.166
same,glycan array binding signal (z-score),[11],0.136
same,glycan array binding signal (z-score),[6],-0.183
Epa22,glycan array binding signal (z-score),[12],0.238
same,glycan array binding signal (z-score),[13],-0.605
same,glycan array binding signal (z-score),[14],-0.038
"BambL (Burhholderia ambifaria), Q0B4G1",glycan array binding signal (z-score),[12],3.81
same,glycan array binding signal (z-score),[15],3.28
same,glycan array binding signal (z-score),[16],5.01
"SiiE (Salmonella typhimurium), A0A0H3NVH0",glycan array binding signal (z-score),[17],2.43
same,glycan array binding signal (z-score),[11],1.53
same,glycan array binding signal (z-score),[18],-0.344
Actinohivin (Actinomycete K97),glycan array binding signal (z-score),[19],-0.121
same,glycan array binding signal (z-score),[16],-0.161
same,glycan array binding signal (z-score),[20],-0.173
"GspB (Streptococcus gordonii), Q939N5",glycan array binding signal (z-score),[20],-0.728
